Experimental data taken from PubChem BioAssay AID430 (Sanford-Burnham Center for Chemical Genomics, 2006).
About 1,100 (1.7%) of roughly 63,000 compounds were called active. Cut-off read from the data, not from the text of the source: active = cytotoxicity above about 50%; inactive = the rest. Only a selection was taken, and actives are over-represented in it overall. Entries with a potency or affinity are not part of this list.

Experiment: HPDE-C7 pancreatic duct cell viability loss – fluorescence, HTS (AID 430);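 note: cells exposed to compound for 48 hours before viability readout; 0% = vehicle and 100% = reference cytotoxic drug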
Conditions: HPDE-C7 pancreatic duct cells viability, at 10 µM, active compounds read high

| SMILES | cytotoxicity |
| --- | --- |
| CC(C)Nc1nc(-c2ccccc2)nc(-n2ccnc2)n1 | 58.3% (active) |
| OCCN1CCN(c2ncnc3c2sc2nc(N4CCOCC4)c4c(c23)CCC4)CC1 | 35.6% (inactive) |
| CC(=O)Nc1ccc(-n2c(C)nc(=O)c(-c3ccccc3)c2C)cc1 | 2.9% (inactive) |
| CCc1nc(OCCN(C)C)c2oc3ccccc3c2n1 | -12.4% (inactive) |
| Cc1ccc(S(=O)(=O)C(C#N)c2nc3ccccc3nc2N2CCCC2)cc1 (stereo not drawn) | 23.3% (inactive) |
| CN(C)C(=O)COn1c(SCC(=O)N(C)C)nc2ccccc2c1=O | -6.6% (inactive) |
| COc1ccccc1-c1cc(C(=O)Nc2cccnc2)no1 | 79.8% (active) |
| O=C(c1ccco1)N1CCN(C(c2ccccc2)c2nnnn2Cc2cccs2)CC1 (stereo not drawn) | 7.3% (inactive) |
| CCOC(=O)N1CCN(c2ncnc3c2[nH]c2ccc(OC)cc23)CC1 | -5% (inactive) |
| COC(=O)c1ccc(NC(=O)c2ccccc2NS(C)(=O)=O)cc1 | 10.7% (inactive) |
| CCc1nnc(NC(=O)c2ccc(S(=O)(=O)N3CCCCC3C)cc2)s1 (stereo not drawn) | -15% (inactive) |
| COc1ccc(-c2cc(C(=O)N3CCN(c4ccccn4)CC3)c3ccccc3n2)cc1 | 32% (inactive) |
| Cc1nnc(SCc2ccc(F)cc2)s1 | 105% (active) |
| C=CCn1c(SCC(=O)NC2CCCCC2)nnc1-c1sc(N)nc1C | -10% (inactive) |
| CCc1nc(SCC(=O)N2CCCc3ccccc32)c2c(=O)n(C)c(=O)n(C)c2n1 | -9% (inactive) |
| COc1ccc(OC)c2sc(NC(=O)CCS(=O)(=O)c3ccccc3)nc12 | -0.4% (inactive) |
| COc1cc(C(=O)N2CCN(c3cc(Cl)ccc3Cl)CC2)cc(OC)c1OC | 64.3% (active) |
| CCCCCCC1CC(CSc2ncn[nH]2)OC1=O (stereo not drawn) | 6.8% (inactive) |
| CCN1C(=O)c2cccc3c(NC(=O)c4cccc(N5C(=O)CCC5=O)c4)ccc1c23 | -19.8% (inactive) |
| CCOCCCNC(=O)N[C@@H](Cc1ccccc1)C(=O)OC | 0.6% (inactive) |
| Cc1ccc(-c2csc3nc(C)n(-n4c(C)ccc4C)c(=O)c23)o1 | 10.1% (inactive) |
| COc1ccc(C(=O)N2CCN(c3ccc(C)cc3C)CC2)cc1OC | -9.6% (inactive) |
| Cc1cc(C)c2c(=O)n(CC(=O)NCCCN3CCOCC3)sc2n1 | 6.4% (inactive) |

| SMILES | cytotoxicity |
| --- | --- |
| COC(=O)c1ccc2c(c1)N(Cc1nc(-c3cccc(C)c3)oc1C)C(=O)C1CCCN21 (stereo not drawn) | 55.8% (active) |
| Cc1ccc(Nc2cc(C)nc3nc(C)nn23)c(C)c1 | -12.6% (inactive) |
| CCCSc1nc2c(cnn2-c2ccccc2)c(=O)[nH]1 | -0.6% (inactive) |
| CCc1ccc2c(CN3CCc4ccccc43)cc(=O)oc2c1 | -5.4% (inactive) |
| CCOC(=O)C1(C)NC(c2ccc(N(C)C)cc2)C2C(=O)N(CC)C(=O)C21 (stereo not drawn) | -12.4% (inactive) |
| CCOc1c(OC)cccc1C1CC(=O)Nc2cc(OC)c(OC)cc21 (stereo not drawn) | 7.3% (inactive) |
| CCn1c(C)c(C(C)=O)c(N2CCCCC2)nc1=S | -8.3% (inactive) |
| Cc1nnc(SC(=O)N2c3ccccc3Sc3ccccc32)s1 | -38% (inactive) |
| O=C(Nc1ccc(F)cc1)N1CCN(C/C=C/c2ccccc2)CC1 | 11.6% (inactive) |
| CCCOc1ccccc1C1CC(=O)Nc2cc3c(cc21)OCO3 (stereo not drawn) | 54.1% (active) |
| Cc1cccc(N2CCN(C(=O)c3cc4c(=O)n(C)c5ccccc5c4n3C)CC2)c1C | 61.6% (active) |
| CCOC(=O)N1CCC(N(C(=O)Nc2ccccc2)C(C)CC)CC1 (stereo not drawn) | -4.7% (inactive) |
| COc1ccc(CNC(=O)c2cnc3scc(C)n3c2=O)cc1 | -6.4% (inactive) |
| COc1cc(-c2nc3cnccn3c2Nc2ccccc2)ccc1O | 22.1% (inactive) |
| C1CCc2c(nc3nnnn3c2N2CCOCC2)C1 | -9.2% (inactive) |
| O=S(=O)(Nc1ccc2c(c1)nc1n2CCN(Cc2ccccc2)C1)c1ccc(Cl)cc1 | 68.2% (active) |
| Cc1nnc(NC(=O)c2cccc(F)c2)s1 | -2.4% (inactive) |
| O=C(CSCc1cccc(Br)c1)N1CCOCC1 | -8.7% (inactive) |
| CCOC(=O)c1sc(NC(=O)c2ccco2)nc1-c1ccccc1 | -8.2% (inactive) |
| Cc1ccc(C(=O)C2=C(O)C(=O)N(c3ncccn3)C2c2ccc(Cl)cc2)o1 (stereo not drawn) | 68.3% (active) |
| Cn1c(OCc2cccnc2)nc2c1c(=O)n(Cc1ccc(Cl)cc1)c(=O)n2C | 44% (inactive) |
| CCOC(=O)c1[nH]c2ccccc2c1NC(=O)CN1CCCCC1 | -4.1% (inactive) |
| O=c1[nH]c2ccc(S(=O)(=O)N3CCCCC3)cc2[nH]1 | -1.4% (inactive) |

| SMILES | cytotoxicity |
| --- | --- |
| CCOC(=O)c1[nH]c(C)c(C(=O)Nc2cc(Cl)ccc2C)c1C | 60.6% (active) |
| S=C(N=Nc1ccccc1)NNc1ccccc1 | 58.8% (active) |
| Clc1ccc(SCCn2ccnc2)cc1 | -0.3% (inactive) |
| c1ccc(-c2nnc(N3CCN(c4ccccn4)CC3)c3ccccc23)cc1 | 5.2% (inactive) |
| CC1CCCC(NS(=O)(=O)c2ccc3c(c2)OCCO3)C1C (stereo not drawn) | -7.8% (inactive) |
| COc1cc(C2c3c(n[nH]c3C)C(=O)N2c2ccc(Br)cc2)ccc1O (stereo not drawn) | 27.9% (inactive) |
| C=CCN1C(=O)c2ccccc2Sc2ccc(C(=O)N3CCN(C)CC3)cc21 | -17.1% (inactive) |
| Cc1ccc(F)cc1NC(=O)c1cccc(N(C)C)c1 | -10.6% (inactive) |
| CCN1CCN(CC(=O)Nc2ccccc2)C(=O)C1=O | -4.7% (inactive) |
| Cc1ccc(O)c(Sc2cc(C)ccc2O)c1 | 52.6% (active) |
| CCC(=O)Nc1ccc(OC)cc1OC | -0.9% (inactive) |
| CCC(C)N(C(=O)COC(=O)c1cn(CC)c2nc(C)ccc2c1=O)C1CCS(=O)(=O)C1 (stereo not drawn) | -10.6% (inactive) |
| CN1CCN(C2=Nc3ccccc3Oc3ccc(Cl)cc32)CC1 | 10.6% (inactive) |
| Cc1cc2n(n1)C(c1sccc1C)Nc1c(C)cccc1-2 (stereo not drawn) | -3.2% (inactive) |
| COCCn1c(N)c(S(=O)(=O)c2cccs2)c2nc3ccccc3nc21 | 5% (inactive) |
| CCN(CC)C(=O)N1CCC(NC(=O)Cc2ccccc2)CC1 | -6.6% (inactive) |
| COc1cc(C2c3c(n[nH]c3C)C(=O)N2c2ccc(C)cc2)ccc1O (stereo not drawn) | 53.1% (active) |
| Cc1cc(N2C(=O)C(=O)/C(=C(/O)c3ccc(Cl)cc3)C2c2cccc(Br)c2)no1 (stereo not drawn) | 56.2% (active) |
| COc1ccc(N(CC(=O)Nc2cc(Cl)ccc2OC)S(=O)(=O)c2c(C)noc2C)cc1 | 73.4% (active) |
| CCN(CC)C(=O)CSc1nnc(-c2cccs2)n1Cc1ccco1 | 17.7% (inactive) |
| COc1ccccc1CNC(=O)C1CCCN(S(=O)(=O)c2c(C)[nH]c(=O)[nH]c2=O)C1 (stereo not drawn) | -20.9% (inactive) |
| COc1cc(CCC(=O)OCC(=O)Nc2ncc(Cl)cc2Cl)cc(OC)c1OC | -7.2% (inactive) |
